PubChem BioAssay (NCATS)
Values joined by “and” are separate entries in the source; they are usually repeats but may differ in a detail not shown here. Equal values may be shown once. Records with an inconclusive call do not appear. Some compounds were tested as several samples or in several runs, with calls that do not always agree. Active and inactive are the calls of the source. Calls follow the shape of the dose curve; as a rule, active = well fitted curve in the direction sought with a large enough effect; inconclusive = small, poorly fitted or top-dose-only effect, or another doubt; inactive = no such curve, though single readings can be large; an effect the other way counts as inactive or inconclusive.

Tests used:
[1] = Viability qHTS for spleen associated tyrosine kinase inhibitor (SYKi) naive MV4-11 cells (AID 1963823); also: nearly all actives have a fitted effect of over 40% in size
In short: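 In this viability screen, compounds acted on SYK inhibitor naive MV4-11 cells for three days (72 hr, 37 C). Remaining viable cells were measured by CellTiter-Glo luminescence following a 10 min room-temperature development.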

[2] = Viability qHTS for spleen associated tyrosine kinase inhibitor (SYKi) drug resistant MV4-11 cells (AID 1963824); also: nearly all actives have a fitted effect of over 35% in size
In short: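 SYK inhibitor-resistant MV4-11 AML cells, 500 per well, added to predispensed compounds and incubated 72 hr at 37 C, 5% CO2. Viability measured by CellTiter-Glo luminescence after 10 min at room temperature.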

[3] = Quantitative highthroughput screen to assess conditional lethalithy of NOMO1 cells grown in RPMI1640 with untreated serum (RPMI+s) (AID 1963876); also: nearly all actives have a fitted effect of over 35% in size;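 as to Viability: 100% = DMSO wells and 0% = empty wells without cells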
In short: (§1)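 Each medium arm—HPLM with 10% dialyzed FBS, or RPMI1640 with 5 mM glucose and 10% untreated or dialyzed FBS—was screened against an 11-point, 3-fold compound titration for 48 h at 37 °C, with CellTiter-Glo luminescence as endpoint.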

[4] = Quantitative highthroughput screen to assess conditional lethalithy of P12 Ichikawa cells grown in Human Plasma-Like Medium with dialyzed fetal bovine serum (HPLM+ds) (AID 1963879); details: Potency: viability; also: nearly all actives have a fitted effect of over 35% in size; as to Viability: series mostly up to about 46 µM
In short: as §1

[5] = Quantitative highthroughput screen to assess conditional lethalithy of P12 Ichikawa cells grown in RPMI1640 with dialyzed fetal bovine serum (RPMI+ds) (AID 1963880); details: Potency: P12-Ichikawa viability; also: nearly all actives have a fitted effect of over 35% in size;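 as to Viability: 100% = DMSO wells and 0% = empty wells on each plate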
In short: as §1

[6] = Quantitative highthroughput screen to assess conditional lethalithy of P12 Ichikawa cells grown in RPMI1640 with untreated serum (RPMI+s) (AID 1963881); details: Potency: viability; also: nearly all actives have a fitted effect of over 35% in size;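 as to Viability: series mostly up to about 46 µM; 100% = DMSO wells and 0% = empty wells without cells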
In short: as §1

[7] = Quantitative highthroughput screen to assess conditional lethalithy of SEM cells grown in Human Plasma-Like Medium with dialyzed fetal bovine serum (HPLM+ds) (AID 1963882); also: nearly all actives have a fitted effect of over 35% in size; as to Viability: series mostly up to about 46 µM
In short: as §1

[8] = Quantitative highthroughput screen to assess conditional lethalithy of SEM cells grown in RPMI1640 with unreated serum (RPMI+s) (AID 1963883); also: nearly all actives have a fitted effect of over 35% in size;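 as to Viability: 100% = DMSO wells and 0% = empty wells without cells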
In short: as §1

[9] = Quantitative highthroughput screen to assess conditional lethalithy of SEM cells grown in RPMI1640 with dialyzed fetal bovine serum (RPMI+ds) (AID 1963884); also: nearly all actives have a fitted effect of over 35% in size;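 as to Viability: series mostly up to about 46 µM; 100% = DMSO control wells and 0% = empty wells without cells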
In short: as §1

[10] = Cellular viability qHTS for adrenocortical cancer (ACC) cell line SW-13 (AID 1963989); details: SW-13 ACC cells viability, CellTiter-Glo, 48 h; activity (max response): stronger effect = lower value; also: nearly all actives have a fitted effect of over 65% in size;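 as to activity (max response): cells grown in serum-free medium with ITS supplement; % is scaled to controls: 0 for no effect and ±100 for the full control effect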
In short: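 Compound titrations (up to 46 uM final, in DMSO) were applied to SW-13 cells for 48 h at 37C/5% CO2. Reading used CellTiter-Glo after 20 min at room temperature; fitted curves yielded IC50 and efficacy.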

[11] = Cellular viability qHTS for adrenocortical cancer (ACC) cell line NCI-H295R (AID 1963990); also: nearly all actives have a fitted effect of over 60% in size;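 as to activity change, negative = viability loss: 0% = DMSO only wells and -100% = full killing with cytotoxic reference compound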
In short: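 Readout: CellTiter-Glo luminescence, 20 min RT. Exposure: 48 h, 37C/5% CO2. Cells: NCI-H295R, ITS-DMEM serum-free. Range: up to 46 uM. Analysis: 4PL fit, IC50 plus efficacy.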

[12] = Quantitative highthroughput screen to assess conditional lethalithy of NOMO1 cells grown in Human Plasma-Like Medium with dialyzed fetal bovine serum (HPLM+ds) (AID 1963878); also: nearly all actives have a fitted effect of over 35% in size;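 as to Viability: 100% = DMSO wells and 0% = empty wells on each plate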
In short: as §1
Potency is read from the fitted curve at half-maximal effect.

COc1ccc(C(=O)CC(=O)c2ccc(C(C)(C)C)cc2)cc1
inactive and 16.6 µM (active): Potency [2]
inactive and 14.8 µM (active): Potency [1]
inactive: Potency [3] | Potency [4] | Potency [5] | Potency [6] | Potency [7] | Potency [8] | Potency [9] | activity (max response) [10] 8.41% and -10.7% | Potency [11]

COc1cc2nccc(Oc3ccc(NC(=O)Nc4cc(C)on4)c(Cl)c3)c2cc1OC
inactive: Potency [3] | Potency [12]
active: Potency [1] 0.372 µM | Potency [2] 0.833 µM | Potency [8] 3.32 µM | Potency [9] 4.69 µM | Potency [11] 14.1 µM

CCc1cc(-c2n[nH]c(C)c2-c2ccc3c(c2)OCCO3)c(O)cc1O
active: Potency [1] 2.35 µM | Potency [2] 4.17 µM | Potency [3] 9.35 µM | Potency [12] 11.8 µM | Potency [10] 14.1 µM | Potency [11] 15.8 µM

S=P(N1CC1)(N1CC1)N1CC1
inactive: Potency [3] | Potency [4] | Potency [5] | Potency [6] | activity (max response) [10] 10.4% | Potency [11]
inactive and 6.61 µM (active): Potency [1]
active: Potency [2] 3.32 µM

CS(=O)(=O)CCNCc1ccc(-c2ccc3ncnc(Nc4ccc(OCc5cccc(F)c5)c(Cl)c4)c3c2)o1
inactive: Potency [4]
active: Potency [1] 20.6 µM and 14.8 µM | Potency [2] 16.8 µM and 8.2 µM and 11.8 µM | Potency [3] 18.7 µM | Potency [5] 18.7 µM | Potency [6] 18.7 µM | Potency [9] 23.5 µM | Potency [10] 18.4 µM and 14.1 µM | Potency [11] 23.1 µM and 17.8 µM

COc1cc([C@@H]2c3cc4c(cc3[C@H](O)[C@H]3COC(=O)[C@H]23)OCO4)cc(OC)c1OC
active: Potency [1] 26.6 nM and 26.3 nM | Potency [2] 37.6 nM and 37.2 nM | Potency [3] 0.0042 µM | Potency [4] 0.0019 µM | Potency [5] 0.0021 µM | Potency [6] 0.0021 µM | Potency [7] 0.0026 µM | Potency [8] 0.0019 µM | Potency [9] 0.0026 µM | Potency [10] 9.2 nM and 44.7 nM | Potency [11] 7.3 nM and 50.1 nM

CN1CCC(=C2c3ccccc3CCc3sccc32)CC1
inactive: Potency [3] | Potency [4] | Potency [6] | Potency [8]
active: Potency [1] 14.8 µM | Potency [2] 18.6 µM

Cc1ccc(S(=O)(=O)OCC(=O)Nc2ccc(C(=O)O)c(O)c2)cc1
active: Potency [4] 23.5 µM | Potency [8] 16.6 µM
inactive: Potency [1] | Potency [2] | Potency [3] | activity (max response) [10] 6.62% | Potency [11]

O=C(O)c1ccccc1C(=O)Nc1ccc(-c2ccccc2)cc1
inactive: Potency [1] | Potency [2] | Potency [3] | Potency [4] | Potency [5] | Potency [6] | activity (max response) [10] -5.47%

O=C(O)Cn1nnc(-c2cc(N3CCC(Oc4cc(F)ccc4Br)CC3)no2)n1
active: Potency [2] 0.103 µM | Potency [3] 1.05 µM | Potency [4] 9.35 µM | Potency [5] 11.8 µM | Potency [6] 9.35 µM
inactive: Potency [1] | Potency [8] | Potency [9] | Potency [11]

CCCS(=O)(=O)Nc1ccc(F)c(C(=O)c2c[nH]c3ncc(-c4ccc(Cl)cc4)cc23)c1F
active: Potency [1] 14.8 µM | Potency [2] 16.6 µM
inactive: Potency [3] | Potency [4] | Potency [5] | Potency [6] | Potency [7] | Potency [8] | Potency [9] | activity (max response) [10] -1.45% | Potency [11]

Cc1ccc(C(=O)N(CCCN)[C@@H](c2nc3cc(Cl)ccc3c(=O)n2Cc2ccccc2)C(C)C)cc1
active: Potency [1] 0.0042 µM | Potency [2] 0.0037 µM | Potency [3] 0.0013 µM | Potency [4] 0.0013 µM | Potency [5] 0.0021 µM | Potency [6] 0.0013 µM | Potency [7] 0.0012 µM | Potency [8] 0.0012 µM | Potency [9] 0.0013 µM | Potency [10] 0.01 µM | Potency [11] 0.0794 µM

CC(C)(S)[C@@H](N)C(=O)O
inactive: viability (% of control) [1] 88.9% [at 4.97 µM] | viability, % of control [2] 89% [at 4.97 µM] | Potency [3] | Potency [4] | Potency [5] | Potency [6] | activity (max response) [10] 0.215% | activity change, negative = viability loss [11] -1.21% [at 3.81 µM]

COc1cc2ncn(-c3cc(OCc4ccccc4C(F)(F)F)c(C(N)=O)s3)c2cc1OC
active: Potency [1] 355 nM and 662 nM | Potency [2] 282 nM and 263 nM | Potency [3] 2.64 µM | Potency [4] 1.32 µM | Potency [5] 2.35 µM | Potency [6] 2.09 µM | Potency [8] 2.09 µM | Potency [9] 2.64 µM | Potency [10] 1.26 µM

N#CC[C@H](C1CCCC1)n1cc(-c2ncnc3[nH]ccc23)cn1
inactive: activity (max response) [10] -17.5%
active: Potency [1] 8.2 µM | Potency [2] 20.6 µM | Potency [3] 14.8 µM | Potency [12] 7.43 µM

O=C(NCC1CCCCN1)c1cc(OCC(F)(F)F)ccc1OCC(F)(F)F (centres undefined)
active: Potency [3] 0.332 µM | Potency [4] 1.87 µM | Potency [5] 2.96 µM | Potency [6] 1.66 µM
inactive: Potency [1] | Potency [2] | Potency [9] | activity (max response) [10] -4.23% | Potency [11]
